This note sets out measurements from ChEMBL document CHEMBL4296182, “CO-ADD screening of NIH NCI Diversity Set V”.

As a reminder, the Inhibition is the drop in the measured response relative to a control, in per cent.

For part of these data: Entries with a potency or affinity are not part of this list.

For experiment [1], the system named is Staphylococcus aureus. Nature of the experiment: Antibacterial activity against Staphylococcus aureus MRSA ATCC 43300 (CO-ADD:GP_020); MIC in CAMBH media using NBS plates, by Resazurin F(560/590). Format: functional. Conditions: Concentration 20 uM, ASSAY_TEST Inhibition of Bacterial Growth, detection method Resazurin, Fluorescence (ex560/em590), MEDIA CAMHB, plate type 384well, CORNING #3640, time 18 hr.

Experiment [2] concerns Acinetobacter baumannii. Nature of the experiment: Antibacterial activity against Acinetobacter baumannii ATCC 19606 (CO-ADD:GN_034); MIC in CAMBH media using NBS plates, by Resazurin F(560/590). Format: functional. Conditions: Concentration 20 uM, ASSAY_TEST Inhibition of Bacterial Growth, detection method Resazurin, Fluorescence (ex560/em590), MEDIA CAMHB, plate type 384well, CORNING #3640, time 18 hr. In general terms: The colour change of resazurin is a common sign of viable cells or microbes.

Experiment [3] has as its system Escherichia coli. The experiment is described as follows: Antibacterial activity against Escherichia coli ATCC 25922 (CO-ADD:GN_001); MIC in CAMBH media using NBS plates, by Resazurin F(560/590). Format: functional. Conditions: Concentration 20 uM, ASSAY_TEST Inhibition of Bacterial Growth, detection method Resazurin, Fluorescence (ex560/em590), MEDIA CAMHB, plate type 384well, CORNING #3640, time 18 hr.

Experiment [4] concerns Klebsiella pneumoniae. The settings on record: Concentration 20 uM; ASSAY_TEST Inhibition of Bacterial Growth; detection method Absorption (OD600); MEDIA CAMHB; plate type 384well; NBS; CORNING #3640; time 18 hr.
In experiment [5] the test system is Candida albicans. The settings on record: 20 µM.
The test system of experiment [6] is Cryptococcus neoformans. The settings on record: Concentration 20 uM; ASSAY_TEST Inhibition of Fungal Growth; detection method Resazurin; Absorption (OD600-OD570); plate type 384well; NBS; CORNING #3640.

Turning to `COc1cc(CC(=O)C(=O)O)oc(=O)c1`, the Inhibition is 12.14% in experiment [1]; 6.41% in experiment [2]; -2.06% in experiment [3]; 12.51% in experiment [4]; 3.8% in experiment [5]; -8.52% in experiment [6].

Consider `O=C(O)c1cc(O)ccc1/N=N/c1ccccc1`, for which the Inhibition is 3.85% in experiment [1]; -9.66% in experiment [2]; 1.52% in experiment [3]; 5.36% in experiment [4]; 10.2% in experiment [5]; -9.07% in experiment [6].

As to `O=[N+]([O-])c1cc2cccnc2c2ncccc12`, the Inhibition in experiment [1] was -17.5%; in experiment [2] it was -9.82%; in experiment [3], 9.62%; in experiment [4], 9.1%; in experiment [5] it was 0.77%; in experiment [6], -9.49%.

Turning to `CC(=O)NCC1(O)CCCC(C)C1` (stereo not given), the Inhibition was 7.69% in experiment [1]; -13.88% in experiment [2]; 5.11% in experiment [3]; 9.82% in experiment [4]; 1.28% in experiment [5]; -5.78% in experiment [6].

Take `OCc1nnn(-c2ccccc2)c1CO`: the Inhibition in experiment [1] is 11.04%; in experiment [2] it was -9.88%; in experiment [3] it was 7.14%; in experiment [4], 22.49%; in experiment [5], -4.02%; in experiment [6], -6.38%.

In the case of `CCOC(=O)c1cc(OCC)c2c(ccc3ccccc32)n1`, the Inhibition in experiment [1] is -12.94%; in experiment [2], 1.72%; in experiment [3] it was -4.9%; in experiment [4], 7.15%; in experiment [5] it was 2.28%; in experiment [6] it was -11.11%.

For the compound `CCC(CO)Nc1nc2ccc(Cl)cc2c2ccccc12` (stereo not given), the Inhibition in experiment [1] was 32.89%; in experiment [2], 5.43%; in experiment [3], 4.69%; in experiment [4] it was 20.8%; in experiment [5], 4.64%; in experiment [6] it was -2%.

As for `CCC(C)N=C(S)Nc1ccccc1` (stereo not given), the Inhibition in experiment [1] was -4.21%; in experiment [2] it was 6.89%; in experiment [3], 4.84%; in experiment [4] it was 5.07%; in experiment [5], 5.4%; in experiment [6] it was -3.02%.

On to `Cc1ccc(C2C=CC(C#N)=CN2Cc2ccccc2)cc1` (stereo not given), for which the Inhibition was 18.9% in experiment [1]; -15.76% in experiment [2]; 11.73% in experiment [3]; 11.58% in experiment [4]; -1.48% in experiment [5]; -7.94% in experiment [6].

Consider `Cn1cnc([N+](=O)[O-])c1N=C(N)N`, for which the Inhibition is -12.1% in experiment [1]; -2.18% in experiment [2]; 11.15% in experiment [3]; 7.43% in experiment [4]; -4.73% in experiment [5]; 1.78% in experiment [6].

As for `Cc1ccc(C)c(N2CCN(c3ccncc3N)CC2)c1`, the Inhibition is -5.41% in experiment [1]; -5.32% in experiment [2]; 7.02% in experiment [3]; 8.69% in experiment [4]; 3.75% in experiment [5]; -6.74% in experiment [6].

As for `Cc1cc(C)n(C(=N)NC(=O)c2ccccc2)n1`, the Inhibition in experiment [1] is 12.05%; in experiment [2], 6.54%; in experiment [3], -0.32%; in experiment [4] it was 6.77%; in experiment [5], 6.7%; in experiment [6], -12%.

Regarding `O=c1cc(-c2ccc(O)cc2)oc2c(O)c(O)c(O)c(O)c12`, the Inhibition was 7.67% in experiment [1]; -15.85% in experiment [2]; 3.54% in experiment [3]; 11.62% in experiment [4]; 6.97% in experiment [5]; -2.27% in experiment [6].

As to `CC(=O)Oc1ccc2cc(-c3ccccc3)c(=O)oc2c1`, the Inhibition is 19.48% in experiment [1]; 8.94% in experiment [2]; -2.31% in experiment [3]; 17.84% in experiment [4]; 4.89% in experiment [5]; -3.36% in experiment [6].

For `c1ccc2c(c1)Oc1cccc3cccc-2c13`, the Inhibition was 13.84% in experiment [1]; -15.64% in experiment [2]; 12.26% in experiment [3]; 8.47% in experiment [4]; 7.02% in experiment [5]; -13.12% in experiment [6].

Consider `Nc1cc(N)nc(CS)n1`, for which the Inhibition in experiment [1] is 9.52%; in experiment [2], -5.46%; in experiment [3] it was 6.53%; in experiment [4], 20.9%; in experiment [5], -2.73%; in experiment [6] it was -6.05%.

For the compound `NNC(=O)CNc1cccc(Br)c1`, the Inhibition in experiment [1] was 11.03%; in experiment [2] it was 1.39%; in experiment [3], 7.55%; in experiment [4], 8.17%; in experiment [5], 1.56%; in experiment [6], -4.46%.

With `CN(C)Cc1c[nH]c2nccnc12`, the Inhibition in experiment [1] is 11.84%; in experiment [2], -4.46%; in experiment [3], 11.46%; in experiment [4] it was 8.34%; in experiment [5], 0.19%; in experiment [6], 2.55%.

With `O=C(O)c1ccccc1-c1ccccc1C(=O)Nc1ccc2oc(=O)c3ccccc3c2c1`, the Inhibition in experiment [1] is 4.75%; in experiment [2] it was -2.77%; in experiment [3], -0.87%; in experiment [4] it was 11.43%; in experiment [5] it was 17.8%; in experiment [6] it was -3.99%.

Turning to `Cc1cc(-c2ccc(N3C(=O)CC4(CCCC4)C3=O)c(C)c2)ccc1N1C(=O)CC2(CCCC2)C1=O`, the Inhibition is 2.65% in experiment [1]; -13.47% in experiment [2]; 9.87% in experiment [3]; -0.13% in experiment [4]; 4.32% in experiment [5]; -5.08% in experiment [6].

For the compound `Cc1ccn2c(C(C)O)nnc2c1` (stereo not given), the Inhibition in experiment [1] was 16.33%; in experiment [2] it was -15.76%; in experiment [3], 12.13%; in experiment [4] it was 2.31%; in experiment [5], -1.79%; in experiment [6], -15.94%.

In the case of `COC1=CC(C)C2CC3OC(O)CC4C(C)=C(OC)C(=O)C(C2(C)C1=O)C34C` (stereo not given), the Inhibition in experiment [1] is 7.24%; in experiment [2], 8.28%; in experiment [3], -3.89%; in experiment [4] it was 9.99%; in experiment [5] it was 3.92%; in experiment [6] it was 7.39%.

As to `Cc1cc(=O)n2nc(-c3ccc(C(C)(C)C)cc3)cc2[nH]1`, the Inhibition is 15.3% in experiment [1]; 0.45% in experiment [2]; 6.17% in experiment [3]; 14.85% in experiment [4]; 4.49% in experiment [5]; -5.87% in experiment [6].

In the case of `COc1cc(O)c(C(=O)/C=C/c2ccccc2)c(OC)c1` [FLAVOKAWAIN B], the Inhibition in experiment [1] was 9.23%; in experiment [2], 7.33%; in experiment [3], 2.45%; in experiment [4], 12.32%; in experiment [5], 6.59%; in experiment [6], -7.74%.

With `O=C(OCC1CCC=CO1)C1CCC=CO1` (stereo not given), the Inhibition in experiment [1] was 6.99%; in experiment [2], -10.56%; in experiment [3], 3.07%; in experiment [4] it was 7.72%; in experiment [5], 0.31%; in experiment [6] it was -9.47%.
